# The panel holds about 83,000 compounds, 20% with a hit somewhere; the sample as a whole holds those more often.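 Step 1: grow cells in 96-well plates. Step 2: add test compound at a single concentration. Step 3: incubate 48 h. Step 4: record percent growth.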 Values without a mark were called inactive. Active and inactive are the calls of the source. The calls were made as follows: active = growth percent below 10; inactive = the rest.
# Legend:
# Assay in all cases: NCI-60 one-dose screen, 48 h (100 = growth as untreated, 0 = no growth, -100 = all killed)
# Details in all cases: 10 µM unless noted
# DU-145 prostate = tested on: DU-145 prostate
# K-562 leukemia = tested on: K-562 leukemia
# MALME-3M melanoma = tested on: MALME-3M melanoma
# MDA-MB-231 breast = tested on: MDA-MB-231 breast
# RXF 393 renal = tested on: RXF 393 renal
# SF-268 CNS = tested on: SF-268 CNS
# SF-295 CNS = tested on: SF-295 CNS
# SF-539 CNS = tested on: SF-539 CNS
# UACC-257 melanoma = tested on: UACC-257 melanoma
# M14 melanoma = tested on: M14 melanoma
Compound,growth (DU-145 prostate),growth (K-562 leukemia),growth (MALME-3M melanoma),growth (MDA-MB-231 breast),growth (RXF 393 renal),growth (SF-268 CNS),growth (SF-295 CNS),growth (SF-539 CNS),growth (UACC-257 melanoma),growth (M14 melanoma)
CCn1cc(C(=O)O)c(=O)c2cc(F)c(N3CCN(CC(=O)Nc4ccc(/C(C)=N/OC)cc4)CC3)cc21,104%,92.5%,103%,85.9%,100%,94.1%,92.3%,92.7%,91.3%,99.4%
OCCNc1nc(NCCO)nc(Nc2ccc(C3=NN(c4cc(Cl)cc(Cl)c4)C(c4ccc(C(F)(F)F)cc4)C3)cc2)n1 (stereo not given),22.2%,10.7%,29.4%,42.3%,-27.2% (active),41.7%,-15.5% (active),24.3%,59.4%,36.1%
COc1cc(C(=O)Nc2cc(O)c(C/C=C(\C)CCC=C(C)C)c(O)c2)cc2c1O[C@]1(C)CC[C@@H](O)C(C)(C)[C@H]1C2,27%,-31.5% (active),-5.78% (active),-36.5% (active),-40.3% (active),24.8%,-36.2% (active),-41.7% (active),24%,-0.604% (active)
COc1cc(NC(=O)Nc2cnc(Nc3ccc(N4CCOCC4)cc3)nc2Oc2ccc(F)cc2)cc(OC)c1,86.3%,72.5%,62.7%,87.6%,77.8%,75.8%,109%,89.1%,78%,91.7%
COCCc1n(Cc2ccc3ccccc3c2)c2ccccc2[n+]1Cc1ccc2ccccc2c1,2.65% (active),-67.8% (active),-69.5% (active),-74.7% (active),-44.3% (active),-58.4% (active),-32.7% (active),-8.99% (active),-29.3% (active),-72.2% (active)
COc1ccc(-c2cn(-c3ccc(Cl)cc3)c(=S)[nH]2)cc1OC,78.5%,75.9%,90.2%,53%,11%,96.1%,68.6%,85.6%,65.8%,4.41% (active)
O=C(O)C(C(=O)O)c1cccc2ccccc12,105%,93.8%,107%,108%,107%,98%,101%,94.5%,88.1%,101%
COc1cc(NC(=O)c2cc(O)c(C/C=C(\C)CCC=C(C)C)c(O)c2)cc2c1O[C@]1(C)CC[C@@H](O)C(C)(C)[C@H]1C2,20.3%,0.252% (active),-18.5% (active),-33.7% (active),-38.7% (active),15.7%,-8.51% (active),-51.2% (active),34.4%,-15.4% (active)
COc1ccc(-n2cc(-c3ccc(Cl)c(Cl)c3)[nH]c2=O)cc1OC,98.3%,80.2%,80.1%,85.1%,108%,109%,101%,102%,85.7%,104%
C#C[C@@]1(O)[C@@H](CO)O[C@@H](n2cc(Cl)c3c(N)ncnc32)[C@@H]1O,4.44% (active),4.99% (active),-19.5% (active),-6.34% (active),-33.4% (active),15.3%,-26.8% (active),-54.3% (active),40.9%,-25.8% (active)
CCc1n(Cc2ccc3ccccc3c2)c2ccccc2[n+]1Cc1ccc2ccccc2c1,67.7%,35.3%,54.1%,60.3%,94.1%,64.7%,93.3%,68.8%,59%,48.7%
CC(=O)c1c(OCC#N)ccc2c(C)cc(=O)oc12,114%,69%,116%,104%,106%,110%,125%,105%,133%,102%
COc1cc(N=Nc2cc(S(=O)(=O)O)cc3cc(S(=O)(=O)O)cc(O)c23)c(C)cc1N=Nc1c(S(=O)(=O)O)cc2cc(Nc3ccccc3)ccc2c1O,103%,84.6%,93.8%,107%,129%,98.2%,109%,103%,111%,102%
O=C(Nc1cccc(-c2cccc(F)c2)c1)C1CCN(Cc2cccc3cccnc23)CC1,72%,-37.6% (active),-50% (active),37.8%,68.6%,56.8%,56.1%,69.5%,-2.39% (active),-54% (active)
